Data reported in PubChem BioAssay AID1159580 (chemical genetic matrix, 2015).
Screen size: about 5,500 compounds; about 2,000 (36%) were called active. Another 18% or so got no clear call; they are omitted. Rule as the data show it: active = normalized growth mostly below about 0.91 (no sharp cut-off); inconclusive = no clear call, values can overlap the other calls; inactive = mostly above about 0.92. This is one part of the list.

Assay: chemical genetic growth profiling, strain panel (AID 1159580);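 also: tested at 20 µM; growth read once vehicle control cultures reached saturation at 30 °C; 1 = growth at the plate median or of vehicle wells; lower values mean less growth of the strain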
Conditions: growth OD

Measured: normalized growth

CC(C)CCCC(C)[C@H]1CCC2C3C(=O)C=C4C[C@@H](O)CC[C@]4(C)C3CC[C@@]21C (stereo partly drawn)
inactive: S. cerevisiae deletion strains, locus YJL187C, strain SWE1, hits give low values 1 | S. cerevisiae deletion strains, locus YJR043C, strain POL32, hits give low values 1.01 | S. cerevisiae deletion strains, locus YJR066W, strain TOR1, hits give low values 0.948 | S. cerevisiae deletion strains, locus YKL009W, strain mrt4, hits give low values 1.07 | S. cerevisiae deletion strains, locus YKL068W, hits give low values 1.01 | S. cerevisiae deletion strains, locus YKL085W, strain MDH1 (second series), hits give low values 1.03 | S. cerevisiae deletion strains, locus YKL085W, strain MDH1, hits give low values 1.03 | S. cerevisiae deletion strains, locus YKL160W, strain elf1, hits give low values 0.981 | S. cerevisiae deletion strains, locus YKR001C, strain vps1, hits give low values 1.05 | S. cerevisiae deletion strains, locus YKR026C, strain gcn3, hits give low values 0.996 | S. cerevisiae deletion strains, locus YKR091W, strain srl3, hits give low values 1 | S. cerevisiae deletion strains, locus YLL001W, strain dnm1, hits give low values 0.998 | S. cerevisiae deletion strains, locus YLL026W, hits give low values 1.01 | S. cerevisiae deletion strains, locus YLL041C, strain sdh2, hits give low values 0.991 | S. cerevisiae deletion strains, locus YLR027C, strain aat2, hits give low values 0.989 | S. cerevisiae deletion strains, locus YLR039C, strain RIC1, hits give low values 1.08 | S. cerevisiae deletion strains, locus YLR058C, strain SHM2, hits give low values 1.06 | S. cerevisiae deletion strains, locus YLR102C, strain apc9, hits give low values 1.03 | S. cerevisiae deletion strains, locus YLR113W, strain HOG1, hits give low values 0.975 | S. cerevisiae deletion strains, locus YLR221C, strain rsa3, hits give low values 0.981 | S. cerevisiae deletion strains, locus YLR258W, strain gsy2, hits give low values 1.02 | S. cerevisiae deletion strains, locus YLR262C, strain YPT6 (second series), hits give low values 0.972 | S. cerevisiae deletion strains, locus YLR262C, strain YPT6, hits give low values 1.09 | S. cerevisiae deletion strains, locus YLR268W, strain sec22, hits give low values 1.07 | S. cerevisiae deletion strains, locus YLR320W, strain mms22, hits give low values 1.03 | S. cerevisiae deletion strains, locus YLR330W, strain CHS5, hits give low values 1.02 | S. cerevisiae deletion strains, locus YLR342W, strain FKS1 (second series), hits give low values 1.07 | S. cerevisiae deletion strains, locus YLR342W, strain FKS1, hits give low values 1 | S. cerevisiae deletion strains, locus YLR357W, strain rsc2, hits give low values 1.06 | S. cerevisiae deletion strains, locus YLR370C, strain arc18, hits give low values 0.984 | S. cerevisiae deletion strains, locus YLR371W, strain rom2, hits give low values 1.03 | S. cerevisiae deletion strains, locus YLR384C, strain iki3, hits give low values 0.997 | S. cerevisiae deletion strains, locus YLR418C, strain cdc73, hits give low values 1.04 | S. cerevisiae deletion strains, locus YML016C, strain PPZ1, hits give low values 1.03 | S. cerevisiae deletion strains, locus YML032C, strain rad52, hits give low values 1.02 | S. cerevisiae deletion strains, locus YML120C, strain ndi1, hits give low values 0.965 | S. cerevisiae deletion strains, locus YML124C, strain tub3, hits give low values 1.02 | S. cerevisiae deletion strains, locus YMR058W, strain fet3, hits give low values 0.992 | S. cerevisiae deletion strains, locus YMR078C, strain ctf18, hits give low values 1.05 | S. cerevisiae deletion strains, locus YMR125W, strain sto1, hits give low values 1.01 | S. cerevisiae deletion strains, locus YMR129W, hits give low values 0.989 | S. cerevisiae deletion strains, locus YMR205C, strain PFK2, hits give low values 1.05 | S. cerevisiae deletion strains, locus YMR223W, strain ubp8, hits give low values 1.02 | S. cerevisiae deletion strains, locus YMR231W, strain pep5, hits give low values 1 | S. cerevisiae deletion strains, locus YMR307W, strain GAS1, hits give low values 1.11 | S. cerevisiae deletion strains, locus YNL067W, strain RPL9B, hits give low values 1.02 | S. cerevisiae deletion strains, locus YNL071W, strain lat1, hits give low values 0.993 | S. cerevisiae deletion strains, locus YNL183C, strain NPR1, hits give low values 0.937 | S. cerevisiae deletion strains, locus YNL209W, strain ssb2, hits give low values 1 | S. cerevisiae deletion strains, locus YNL233W, strain BNI4, hits give low values 1.02 | S. cerevisiae deletion strains, locus YNL248C, strain rpa49, hits give low values 0.934 | S. cerevisiae deletion strains, locus YNL250W, strain rad50, hits give low values 1.03 | S. cerevisiae deletion strains, locus YNL271C, strain bni1, hits give low values 1.05 | S. cerevisiae deletion strains, locus YNL298W, strain CLA4, hits give low values 1.04 | S. cerevisiae deletion strains, locus YNL307C, strain MCK1, hits give low values 1.05 | S. cerevisiae deletion strains, locus YNL322C, strain KRE1 (second series), hits give low values 0.98 | S. cerevisiae deletion strains, locus YNR049C, strain mso1, hits give low values 0.996 | S. cerevisiae deletion strains, locus YNR052C, strain pop2, hits give low values 1.03 | S. cerevisiae deletion strains, locus YOL012C, strain htz1 1.19 | S. cerevisiae deletion strains, locus YOL147C, strain pex11, hits give low values 1.01 | S. cerevisiae deletion strains, locus YOR001W, strain rrp6, hits give low values 0.994 | S. cerevisiae deletion strains, locus YOR061W, strain CKA2, hits give low values 1.05 | S. cerevisiae deletion strains, locus YOR069W, strain VPS5, hits give low values 1.02 | S. cerevisiae deletion strains, locus YOR070C, strain gyp1, hits give low values 0.999 | S. cerevisiae deletion strains, locus YOR080W, strain dia2, hits give low values 1.04 | S. cerevisiae deletion strains, locus YOR083W, strain WHI5, hits give low values 0.969 | S. cerevisiae deletion strains, locus YOR106W, strain vam3, hits give low values 0.978 | S. cerevisiae deletion strains, locus YOR136W, strain idh2, hits give low values 1.04 | S. cerevisiae deletion strains, locus YOR144C, strain elg1, hits give low values 1.02 | S. cerevisiae deletion strains, locus YOR184W, strain ser1, hits give low values 1.06 | S. cerevisiae deletion strains, locus YOR231W, strain MKK1, hits give low values 1 | S. cerevisiae deletion strains, locus YOR265W, strain rbl2, hits give low values 0.996 | S. cerevisiae deletion strains, locus YOR270C, strain vph1, hits give low values 0.907 | S. cerevisiae deletion strains, locus YOR290C, strain snf2, hits give low values 1.07 | S. cerevisiae deletion strains, locus YOR316C, strain cot1, hits give low values 1.04 | S. cerevisiae deletion strains, locus YPL051W, strain arl3, hits give low values 0.981 | S. cerevisiae deletion strains, locus YPL055C, strain LGE1, hits give low values 1.05 | S. cerevisiae deletion strains, locus YPL078C, strain atp4, hits give low values 0.935 | S. cerevisiae deletion strains, locus YPL106C, strain sse1, hits give low values 1.08 | S. cerevisiae deletion strains, locus YPL240C, strain hsp82, hits give low values 0.985 | S. cerevisiae deletion strains, locus YPL241C, strain CIN2, hits give low values 1.01 | S. cerevisiae deletion strains, locus YPL256C, strain CLN2, hits give low values 0.989 | S. cerevisiae deletion strains, locus YPR119W, strain clb2, hits give low values 1.03 | S. cerevisiae deletion strains, locus YPR141C, strain kar3, hits give low values 1.03 | S. cerevisiae deletion strains, locus YPR163C, strain tif3, hits give low values 1.03 | S. cerevisiae deletion strains, locus YPR167C, strain met16, hits give low values 1.04 | S. cerevisiae deletion strains, strain wtn01, hits give low values 1.03 | S. cerevisiae strains, strain wild type, hits give low values 1.02
